Compound activity (PubChem)
An excerpt weighted towards active compounds, which were near 8% of everything screened.
MCF10A rereplic: induces DNA re-replication in MCF 10a normal breast cells; MCF 10A DNA re-replication, Hoechst nuclear intensity, 48 h; 350,000 tested, 2.9% active; AID 624296; Potency, µM (doses to about 46.1 µM), for the others: top-dose activity, positive = re-replication, usual class: activators; also: % of control where 0% means no effect; nearly all actives have a fitted effect of over 50% in size
HT1080 IDH1KD tx: HT-1080 IDH1 knockdown cell toxicity (counter line). HT-1080 IDH1 knockdown viability, ATP luminescence, 48 h. Potency, µM (highest dose often 46.1 µM), for the others: top-dose activity, negative = toxicity, most hits filed as cytotoxic. 360,000 tested, 2% active. AID 686971;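 also: 0% = DMSO wells and -100% = cell-free medium wells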
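In this qHTS, HT-1080 cells depleted of IDH1 are exposed for 48 h at 37 °C to compound titrations. Toxicity is scored from CellTiter-Glo luminescence, with DMSO as full viability and medium alone as none.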
HT1080NT lethal: kills 2HG-producing HT-1080-NT fibrosarcoma cells | HT-1080-NT fibrosarcoma viability, CellTiter-Glo ATP luminescence, 48 h | Potency, µM (titrated, usually from 46.1 µM), without a hit: at the highest dose activity, negative = less viability, hits mostly cytotoxic | 360,000 tested, 1.6% active | AID 686970;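 also: NT is the 2HG producing partner of a matched IDH1 knockdown line; 0% = DMSO-treated cells and -100% = media-only wells without cells; nearly all actives have a fitted effect of over 55% in size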
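750 cells/well, RPMI + 5% FBS; 2 h settle, compound pin-transfer, 48 h at 37 degrees C. CellTiter-Glo 10 min RT, luminescence. Normalized to DMSO and media-only wells.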
SW480 rerep: induces DNA re-replication in SW480 colon adenocarcinoma cells. SW480 DNA re-replication, Hoechst DNA content imaging, 48 h. Potency, µM (series often up to 46.1 µM), for inactives: at the highest dose re-replication activation, usual class: activators. 340,000 tested, 1.8% active. AID 624297; also: % of control where 0% means no effect; nearly all actives have a fitted effect of over 55% in size
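DNA re-replication was detected as more nuclei of elevated Hoechst intensity after 48 hr exposure to compound (23 nL pinned per well of 250 cells).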
KB-V1 cytotox: kills drug-selected multidrug resistant KB-V1 cells | Potency, µM (top dose mostly 46.1 µM), most hits filed as cytotoxic | 400,000 tested, 3.4% active | KB-V1 MDR cells viability, CellTiter-Glo, 72 h | AID 1347076; also: % is scaled to controls: 0 for no effect and ±100 for the full control effect; nearly all actives have a fitted effect of over 60% in size
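Potencies derive from concentration-effect curves fitted to normalized luminescence (CellTiter-Glo) of KB-V1 cells treated for 72 h at 37 degrees C in phenol-red-free DMEM containing 10% FBS.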
KB-3-1 cytotox: kills parental KB-3-1 adenocarcinoma cells; KB-3-1 viability, CellTiter-Glo ATP luminescence, 72 h; Potency, µM (top dose mostly 46.1 µM), usual class: cytotoxic; 400,000 tested, 1.4% active; also: % is scaled to controls: 0 for no effect and ±100 for the full control effect; nearly all actives have a fitted effect of over 60% in size
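Cytotoxicity in the drug-sensitive parental line KB-3-1 was scored as loss of CellTiter-Glo luminescence following 72 h incubation with compound. Values come from curve fitting of normalized concentration-response data.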
The depositor's hits bear a star; i = inactive; ? = inconclusive; . = no result shown. Calls follow the shape of the dose curve; as a rule, active = well fitted curve in the direction sought with a large enough effect; inconclusive = small, poorly fitted or top-dose-only effect, or another doubt; inactive = no such curve, though single readings can be large; an effect the other way counts as inactive or inconclusive. Potency is read from the fitted curve at half-maximal effect.

SMILES	MCF10A rereplic	HT1080 IDH1KD tx	HT1080NT lethal	SW480 rerep	KB-V1 cytotox	KB-3-1 cytotox
O=C(COc1ccc(Cl)c(Cl)c1)NN1C(=O)C2C(C1=O)C1C=CC2C12CC2 (stereo not given)	21.9%	-0.5%	-0.6%	1.03µM*	i	i
CCOc1ccc(C(CC(=O)O)NC(=O)COc2ccc3ccccc3c2)cc1OC (stereo not given)	1.9%	1.3%	3.1%	-14.7%	?	i
CCOc1ccc(NC(=O)C(Cc2ccccc2)N2C(=O)c3cccc4cccc(c34)C2=O)cc1 (stereo not given)	8.2µM*	-19.7%	-17.9%	9.2µM*	?	?
O=C1/C(=C\c2ccc(O)cc2)SC(=S)N1Cc1ccccc1	12.4%	23.1µM*	?	?	i	i
COc1ccc(CCNC(=O)C2CCCN(S(=O)(=O)c3ccc4c(c3)oc(=O)n4C)C2)cc1OC (stereo not given)	.	.	.	.	i	i
COc1ccccc1/C=C/c1cncc(/C=C/c2ccccc2OC)c1	.	.	.	.	i	?
C=CCNc1nc2cc(-c3cccc(Cl)c3)sc2c(=O)n1C	.	?	?	.	?	i
O=C(N/N=C/c1cccs1)c1ccc2ncccc2c1	-0.3%	-21.3%	-4.7%	1.1%	i	i
COc1ccccc1CNCC(=O)Nc1cc(S(=O)(=O)N2CCOCC2)ccc1Cl	16.0%	11.4%	2.9%	2.4%	?	i
CC1CCC(C(=O)NC(C(=O)OCC(=O)c2ccccc2)C(C)C)CC1 (stereo not given)	.	.	.	.	i	i
COCCCNC(=O)/C(C#N)=C/c1c(N2CCN(C)CC2)nc2ccccn2c1=O	20.6µM*	0.0%	0.1%	?	i	i
CC(C)(C)C(=O)Oc1ccc2cc(-c3ccc4ccccc4n3)c(=O)oc2c1	6.51µM*	-7.5%	-1.6%	23.1µM*	i	i
COc1ccc(C[C@H]2CN3C(=NC[C@@H]3C(C)C)N2CCNC(=O)CCC2CCCCC2)cc1	?	-18.8%	-1.4%	?	i	i
C[C@@H](O)C1NC(=O)[C@H](CCCCN)NC(=O)c2cc([N+](=O)[O-])cc(I)c2OCC[C@@H](C(N)=O)NC1=O (stereo not given in full)	-2.4%	-0.1%	-3.0%	-2.7%	i	i
CCn1c(-c2ccc(C)cc2)n[nH]c1=S	-5.8%	-1.0%	-1.9%	-2.3%	18.4µM*	?
CC(=O)COc1cccc2ccc(/C=C/c3ccc(Br)s3)nc12	18.4µM*	-4.0%	-17.4%	10.8%	i	i
O=C(CS)Nc1ccc2ccccc2c1	0.1%	20.6µM*	20.6µM*	?	i	i
CN(C)c1ccc(/C=C2\C(Cl)=Cc3ccccc32)cc1	.	.	.	.	i	i
Cc1ccc(S(=O)(=O)CCC(=O)OCc2nnc(-c3ccc([N+](=O)[O-])cc3)o2)cc1	-0.4%	-0.3%	7.2%	-9.1%	i	i
Cc1cc(C)c2nc(NC(=O)c3ccc([N+](=O)[O-])o3)sc2c1	?	-18.2%	11.1%	1.5%	i	i
COc1ccccc1N1CCN(C(=O)c2c(-c3ccccc3)noc2C)CC1	11.2µM*	14.6µM*	?	?	?	4.61µM*
CC(Oc1ccc(Cl)cc1Cl)C(=O)NCc1ccncc1 (stereo not given)	-0.8%	-5.6%	0.1%	-1.9%	20.6µM*	i
CCc1nnc(NC(=O)CSc2nnc(CNc3cccc(Cl)c3)n2CC)s1	0.5%	-3.2%	0.5%	-3.5%	i	i
FC(F)(F)c1cc(-c2ccc(Cl)cc2)nc2ncnn12	-3.4%	0.7%	1.3%	-0.7%	i	i
Nc1nc(N)c(N=O)c(OCC2CCCCC2)n1	?	18.4µM*	?	10.6%	?	i
SMILES	MCF10A rereplic	HT1080 IDH1KD tx	HT1080NT lethal	SW480 rerep	KB-V1 cytotox	KB-3-1 cytotox
CCOC(=O)/C(C#N)=C/c1cc2ccccc2nc1Cl	3.4%	?	-7.7%	?	i	i
COc1ccc(CCN2C(=S)NC3CC2(C)Oc2ccc([N+](=O)[O-])cc23)cc1OC (stereo not given)	25.4%	?	-14.2%	16.4µM*	6.51µM*	i
N#Cc1nc(-c2ccc(OCc3ccc(Cl)cc3)cc2)oc1N1CCCCC1	.	.	.	.	i	i
Oc1cccc(NC(=S)N=Nc2c(O)[nH]c3ccc(Br)cc23)c1	-21.2%	20.6µM*	?	-9.1%	i	?
c1cc(-c2ccncc2)ccn1	-6.2%	.	.	0.517µM*	i	i
O=S(=O)(O)c1cccnc1SCc1ccccc1	6.6%	-0.5%	4.4%	-6.0%	i	i
CCN(CC)c1ccc(/C=C(\C#N)c2ccccn2)cc1	23.1µM*	?	?	14.6µM*	?	?
COc1cc2c(NC3CCN(C)CC3)nc(N3CCCN(C)CC3)nc2cc1OCC1CCCCN1 (stereo not given)	.	.	.	.	i	?
CC(C)(C)NC(=O)C(c1ccncc1)N(Cc1cccs1)C(=O)Cn1nnc(-c2ccc(F)cc2)n1 (stereo not given)	10.3µM*	?	?	19.9%	i	i
COc1ccc(/C=C2\SC(=S)N(CCC(=O)NC3C=CS(=O)(=O)C3)C2=O)cc1 (stereo not given)	?	4.4%	18.5%	1.0%	i	i
CCOC(=O)C1=C(C)Nc2sc(C(=O)c3ccc(OC)cc3)c(N)c2C1c1ccc(C(=O)OC)cc1 (stereo not given)	11.6µM*	7.4%	14.0%	13µM*	i	i
CCN(CC(=O)NC(C)C)Cc1nc2c(Br)cc(Br)cc2c(=O)[nH]1	-4.6%	-1.5%	-29.1%	-19.4%	9.2µM*	i
COc1cccc(-c2cnc3c(NC=O)cc(-c4cccc(C(=O)N(C)C)c4)cn23)c1	.	?	-20.9%	.	23.1µM*	i
CCCCCCC[n+]1ccc(/C=C/c2c(C)[nH]c3ccccc23)cc1	.	.	.	.	i	0.651µM*
CC1OC(CC(=O)O)CC2=C1C(=O)c1c(O)cccc1C2=O (stereo not given)	?	0.259µM*	1.3µM*	?	2.91µM*	3.66µM*
N#CC(c1cccc(Cl)c1)c1ccc2c(C(F)(F)F)cc(C(F)(F)F)nc2n1 (stereo not given)	?	?	9.2µM*	?	0.92µM*	?
